These results are taken from the supplement of paper PMC10338343.

± gives the standard deviation. The full ranking holds about 6,600 sequences; the median of “pre-steady-state target cleavage rate” is about 0.07, and the highest 2% start at about 0.72. This is one part of a sample in which the highest values are shown more often than they occur. Some results are limits rather than exact numbers.

This experiment relates to MIWI (PIWIL1) piRISC loaded with Kctd7 piRNA (30 nt). In words: pre-steady-state target cleavage rate (min^-1); MIWI and MILI are mouse PIWI proteins and EfPiwi is from a freshwater sponge; tags in brackets are library labels; higher = faster piRNA-guided slicing of the target. Conditions: guide: Kctd7 piRNA 5'p-UGUUAAUCUCUCAGAGAAGGUGACAGUGAU; auxiliary factor: 500 nM mouse GTSF1. Here is the method: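 Cleave-'n-Seq: a library of target RNAs (target site embedded in constant flanks, ACAGCATTCCGCGTTAGTGATATCCG... 5' flank; DNA-blocked outside the site) at 0.1 nM was incubated with 1 nM active mouse MILI or MIWI piRISC (synthetic 5'-monophosphorylated piRNA guide) with or without 500 nM mouse GTSF1 at 33 °C for 1 min to 16 h. Uncleaved targets were sequenced and normalised to non-target controls, and the pooled three trials were fitted to a burst-and-steady-state model to give the pre-steady-state cleavage rate (min^-1; k3 is constrained to at most 1e-4). Sequence is the target site only; target names encode pairing extent (gX:gY) and contiguous / 1-mismatch / 2-mismatch / bulge geometry. Fits with R² ≤ 0 are excluded.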
Regarding UAGUCUCUCACCUUCUGUGAGAGAUUAACA, the “pre-steady-state target cleavage rate” value came out at 0.00482 ± 0.0046.
UACACUCGUCACCUUCUCUGAGAGAUUAACA: the “pre-steady-state target cleavage rate” value came out at 0.77 ± 0.035.
The result for UUCAGUGUCACCAUCUCUGAGAGAUUAACA reads 0.585 ± 0.037; that for AUGACUGUCACGUUCUCUGAGAGAUUAACA, 0.755 ± 0.054; that for UAGUGACUCACGAUCUCUGAGAGAUUAACA, 0.00958 ± 0.0018.
The result for AACACUGUCAGCUUCUCUGAGAGAUUAACA reads 0.753 ± 0.039; that for AUCCACUGUCACCUUCUCUGAGAGAUUAACA, 0.712 ± 0.046.
The figure for UAUACUGUCACCUUCUCUGAGAGAUUAACA is 0.767 ± 0.047; for UACACUGUGACCUUCUCUGAGAGAUUAACA it is 0.464 ± 0.037; for UAGUGACUCACCAAGUCUGAGAGAUAUUGA it is below 0.0001.
Regarding UAGUGACACACCUUCUCUGAGUGAAUAACA, the “pre-steady-state target cleavage rate” value is 0.00377 ± 0.0036.
The result for UACACUCAGACCUUCUCUGAGAGAUUAAGA reads 0.0222 ± 0.0091; that for UUCACUGUGACGUUCUCUGAGAGAUUAACA, 0.59 ± 0.026; that for UACACUGUCACCUUCUGAGAGAGAUUUUGA, 0.0616 ± 0.019.
With “UAGACUGUCACCUUCUCUGAGAGAUUAACA [g2:g27:cont:t1A]”, the “pre-steady-state target cleavage rate” value was 0.805 ± 0.05.
The figure for UUCACUGUGACCUUCUCUGAGAGAUUAUGA is 0.119 ± 0.021; for AUCACUGUCACUUUCUCUGAGAGAUUAACA it is 0.794 ± 0.04.
The result for UAGUGACACACCAUUCUCUGAGAGAUUAACA reads 0.245 ± 0.022; that for UACACUCACACCUUCUCUGAGAGAUAUUGA, 0.0241 ± 0.012.
The figure for UUCGACUGUCACCUUCUCUGAGAGAUUAACA is 0.859 ± 0.06; for UACACUGCUCACCUUCUCUGAGAGAUUAACA it is 0.623 ± 0.035.
UAGUGACACACCUUCACUGAGAGAUAAACA: the “pre-steady-state target cleavage rate” value worked out at 0.112 ± 0.022.
UUGAGUGUCACCUUCUCUGAGAGAUUAACA: the “pre-steady-state target cleavage rate” value is 0.763 ± 0.034.
Take UACACUGUCACCUUCACUGAGAGUUUAACA: the “pre-steady-state target cleavage rate” value stood at 0.356 ± 0.081.
The figure for “AUCACUGUCACCUUCUCUGAGAGAUUAACG [g2:g30:cont:t1G]” is 0.713 ± 0.037.
The result for UAGUGUGUCACCAUCUCUGACAGAUUAACA reads 0.222 ± 0.021; that for UAGUGACUCACCUUCUCUGACUGAUUAACA, 0.00516 ± 0.0026.
The result for UAGACUGUCACCUACUCUGAGAGAUUAACA reads 0.666 ± 0.049.
As to UUCACGUCACCUUCUCUGAGAGAUUAACA, the “pre-steady-state target cleavage rate” value amounted to 0.702 ± 0.03.
The figure for UUCACUGCCACCUUCUCUGAGAGAUUAACA is 0.611 ± 0.023.
The figure for UAGUGAGUCACCUUCUGUGAGAGAUUUUGA is 0.012 ± 0.0055; for UAGACUGUACCUUCUCUGAGAGAUUAACA it is 0.572 ± 0.044; for UUCACUGUCACCUGCUCUGAGAGAUUAACA it is 0.645 ± 0.031.
The result for UUCACUGUCACCUUCUCUGACGAGAUUAACA reads 0.0334 ± 0.0098; that for UUCACUAGUCACCUUCUCUGAGAGAUUAACA, 0.708 ± 0.032.
In the case of AUCGCUGUCACCUUCUCUGAGAGAUUAACA, the “pre-steady-state target cleavage rate” value was determined as 0.825 ± 0.042.
The result for UAGAGUGUCACCAUCUCUGAGAGAUUAACA reads 0.741 ± 0.045.
The result for UUCACUGUCUCCUUCUCUGAGAGAUUAUGA reads 0.122 ± 0.034; that for AACACUGUCACCUUCUCUGAGAGAUUAUGA, 0.101 ± 0.021; that for AUCAACUGUCACCUUCUCUGAGAGAUUAACA, 0.737 ± 0.049.
The figure for UAGUGUGUCACCUUCUCUGACUCAUUUUGA is 0.0047 ± 0.0045; for UUCAGUGUCACCUUCUCUGAGAGAUUUUGA it is 0.161 ± 0.043; for AUCACUGUCACCUAGUCUGAGAGAUUUUGA it is 0.0964 ± 0.023.
On to UAGACUGUCACCUUCUCUGAGGAUUAACA, for which the “pre-steady-state target cleavage rate” value is 0.00433 ± 0.0033.
The figure for UAGUGACAGACCUUCUCUGAGAGAUAUACA is 0.0324 ± 0.0083; for AUCACUGUCACCUUCUCUGAGAGAUUAAUCA it is 0.381 ± 0.04; for AUCACUGUCACCUUCCCUGAGAGAUUAACA it is 0.449 ± 0.064.
The figure for UUCACUGUCACCUCUCUCUGAGAGAUUAACA is 0.289 ± 0.022; for UACACUGACACCUUCUCUGAGAGUUUAACA it is 0.904 ± 0.3; for UAGUGACUCACGUUCUCUGAGAGAUUUUGA it is below 0.0001.
In the case of AUCAGUGUCAGCUUCUCUGAGAGAUUAACA, the “pre-steady-state target cleavage rate” value turned out to be 0.734 ± 0.034.
The result for UACACUGUCACCUUCUCCGAGAGAUUAACA reads 0.351 ± 0.051; that for AACACUGUCACCAUCUCUGAGAGAUUAACA, 0.77 ± 0.035.
The result for UUCACUGCUCACCUUCUCUGAGAGAUUAACA reads 0.669 ± 0.044; that for UACACUGUCACCUUCUCUGUCAGAUUAACA, 0.0245 ± 0.008.
As for AUCACUGUCACCUCCUCUGAGAGAUUAACA, the “pre-steady-state target cleavage rate” value was found to be 0.802 ± 0.033.
The result for UAGUGACACACCUUCUCAGAGAGAUUAAGA reads 0.0233 ± 0.0077; that for UAGUCUGUCACCUUCUCUGAGAGAUAAUGA, 0.0204 ± 0.0082.
The result for “UAGUGACUCACCUUCUCUGAGAGAUUAACC [g2:g23:cont:t1C]” reads 0.303 ± 0.032; that for UAGUCAGUCACCUUCUCUGAGAGAUUAACA, 0.722 ± 0.034; that for UACAGUGUCACCUACUCUGAGAGAUUAACA, 0.585 ± 0.038.
The figure for UUCACUGUCAUCUUCUCUGAGAGAUUAACA is 0.596 ± 0.027.
As to UACAACUGUCACCUUCUCUGAGAGAUUAACA, the “pre-steady-state target cleavage rate” value came out at 0.744 ± 0.042.
The figure for UAGACAGUGACCUUCUCUGAGAGAUUAACA is 0.554 ± 0.033; for AUCAAUGUCACCUUCUCUGAGAGAUUAACA it is 0.672 ± 0.03.
Consider UAGUGACACACGUUGUCUGAGAGAUUAACA, for which the “pre-steady-state target cleavage rate” value was 0.0596 ± 0.011.
For the sequence UUCACUGUCACGUUCUCUCAGAGAUUAACA, the “pre-steady-state target cleavage rate” value amounted to 0.0729 ± 0.0078.
The result for AUCACUGGUCACCUUCUCUGAGAGAUUAACA reads 0.742 ± 0.047; that for AUACUGUCACCUUCUCUGAGAGAUUAACA, 0.756 ± 0.043.
The figure for UAGUGAGACACCUACUCUGAGAGAUUAACA is 0.399 ± 0.03.
As for UAGUGACAGUCCUUCUCUGAGAGAUAAUCA, the “pre-steady-state target cleavage rate” value was determined as 0.00284 ± 0.0022.
